Nine molecules from PubChem BioAssay (NCI) can be followed below.

This is part of a sample that, as a whole, favours compounds with a hit. Of some 79,000 tested, about 15% had one in any assay. Unmarked numbers belong to inactive results. Calls of active or inactive are those of the source. Rule as the data show it: active = growth inhibition above about 70%; inactive = the rest.

The nature of test [1]: NCI Yeast Anticancer Drug Screen. Data for the rad50 strain (AID 155).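 Also: 0% = growth of vehicle-only cultures of the same strain.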 Conditions: S. cerevisiae rad50 strain growth inhibition, active compounds read high. Summed up:
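Inhibition values express reduced yeast growth in compound-treated cultures relative to vehicle-treated controls.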

Test [2] can be described thus: NCI Yeast Anticancer Drug Screen. Data for the mec2-1 strain (AID 157). The note with it: S. cerevisiae mec2-1 strain, active compounds read high. The method, boiled down: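 Test agents were screened against the mec2-1 yeast strain, with defined DNA repair or cell cycle alteration. Growth was scored as inhibition against vehicle-only controls.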
The nature of test [3]: NCI Yeast Anticancer Drug Screen. Data for the sgs1 mgt1 strain (AID 161).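 Also: 0% = growth of cultures given vehicle only.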 Conditions: S. cerevisiae sgs1 mgt1 strain, active compounds read high. Summed up: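 Inhibition of yeast growth, normalised to vehicle-treated controls, is reported for a strain bearing genetic alterations in DNA damage repair.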
Test [4] in a line: NCI Yeast Anticancer Drug Screen. Data for the cln2 rad14 strain (AID 165).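 Also: 0% = growth equal to vehicle treated cultures.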 Conditions: S. cerevisiae cln2 rad14 strain, active compounds read high. The method, boiled down: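 Growth of compound-exposed yeast (cln2 rad14 genotype) measured and expressed as inhibition relative to vehicle.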
Test [5] in a line: NCI Yeast Anticancer Drug Screen. Data for the bub3 strain (AID 167). The note with it: S. cerevisiae bub3 mutant strain, active compounds read high. Summed up: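 Steps: expose the mutant yeast strain to compound; grow alongside vehicle-treated cultures; measure growth; express inhibition against the vehicle cultures.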
Test [6] can be described thus: NCI Yeast Anticancer Drug Screen. Data for the mlh1 rad18 strain (AID 175). Conditions: S. cerevisiae mlh1 rad18 strain growth inhibition, active compounds read high. The method, boiled down:
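In this whole-cell yeast screen, a strain with altered DNA damage repair is challenged with compound, and its growth is measured against matched vehicle-treated controls.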

[7] abbreviates: at 5.0 µM (retest, dose inferred, filed as 0.5).
Setting [8] is: at 50.0 µM (retest, dose inferred, filed as 5.0).

For the molecule `O=S(=O)(C#Cc1ccccc1)c1ccccc1`, the growth inhibition is 12% in test [1] (setting [7]); 98% (active) in test [1] (setting [8]); 99.4% (active) in test [1] (at 50.0 µM); -11% in test [2] (setting [7]); 99% (active) in test [2] (setting [8]); 99.5% (active) in test [2] (at 50.0 µM). Besides, the growth inhibition in test [3] (setting [7]) is 24%; in test [3] (setting [8]), 99% (active); in test [3] (at 50.0 µM), 99.4% (active); in test [4] (setting [7]) it was 7%; in test [4] (setting [8]) it was 99% (active); in test [4] (at 50.0 µM), 99.2% (active). The growth inhibition is 3% in test [5] (setting [7]); 98% (active) in test [5] (setting [8]); 99.1% (active) in test [5] (at 50.0 µM); 16% in test [6] (setting [7]); 99% (active) in test [6] (setting [8]); 99% (active) in test [6] (at 50.0 µM).
As for `CN(C)CCCSc1c2ccccc2nc2cccc([N+](=O)[O-])c12`, the growth inhibition in test [1] (setting [7]) is 2%; in test [1] (setting [8]), 10%; in test [1] (at 50.0 µM), 3.65%; in test [2] (setting [7]), 0%; in test [2] (setting [8]) it was -1%; in test [2] (at 50.0 µM), -9.4%. Further, the growth inhibition in test [3] (setting [7]) is -8%; in test [3] (setting [8]), -3%; in test [3] (at 50.0 µM), 7.5%; in test [4] (setting [7]), 12%; in test [4] (setting [8]) it was 18%; in test [4] (at 50.0 µM), -47.8%. Moreover, the growth inhibition is 14% in test [5] (setting [7]); 8% in test [5] (setting [8]); -43.5% in test [5] (at 50.0 µM); 2% in test [6] (setting [7]); -5% in test [6] (setting [8]); 20.6% in test [6] (at 50.0 µM).
As to `COc1cc(C(=O)CBr)c2ccc(Cl)cc2n1`, the growth inhibition in test [1] (setting [7]) is 73% (active); in test [1] (setting [8]), 97% (active); in test [1] (at 50.0 µM), 84.8% (active); in test [2] (setting [7]), 90% (active); in test [2] (setting [8]), 98% (active); in test [2] (at 50.0 µM), 69.2%. Besides, the growth inhibition is 94% (active) in test [3] (setting [7]); 97% (active) in test [3] (setting [8]); 94% (active) in test [3] (at 50.0 µM); 59% in test [4] (setting [7]); 97% (active) in test [4] (setting [8]); 95.3% (active) in test [4] (at 50.0 µM). Further, the growth inhibition in test [5] (setting [7]) was 87% (active); in test [5] (setting [8]) it was 97% (active); in test [5] (at 50.0 µM) it was 70.3% (active); in test [6] (setting [7]) it was 93% (active); in test [6] (setting [8]), 97% (active); in test [6] (at 50.0 µM) it was 91.4% (active).
With `CCCCCNC(=O)C1C(=O)N(CCCCC)C(=O)/C1=N\N` (configuration not stated), the growth inhibition was -1% in test [1] (setting [7]); -1% in test [1] (setting [8]); -5% in test [1] (at 50.0 µM); -3% in test [2] (setting [7]); 2% in test [2] (setting [8]); 29.8% in test [2] (at 50.0 µM). For the same molecule, the growth inhibition in test [3] (setting [7]) is 2%; in test [3] (setting [8]) it was 3%; in test [3] (at 50.0 µM) it was 1.7%; in test [4] (setting [7]) it was 1%; in test [4] (setting [8]), -3%; in test [4] (at 50.0 µM), 79.7% (active). Moreover, the growth inhibition in test [5] (setting [7]) is 5%; in test [5] (setting [8]), -3%; in test [5] (at 50.0 µM), 30.8%; in test [6] (setting [7]), -1%; in test [6] (setting [8]) it was -4%; in test [6] (at 50.0 µM), -13.5%.
Take `CC(=O)N[C@H]1CC[C@H]2[C@@H]3CCC4=CC(=O)CC[C@]4(C)[C@H]3CC[C@]12C`: the growth inhibition in test [1] (setting [7]) was 5%; in test [1] (setting [8]), 94% (active); in test [1] (at 50.0 µM) it was 33.2%; in test [2] (setting [7]), -11%; in test [2] (setting [8]), 95% (active); in test [2] (at 50.0 µM) it was 94.5% (active). Also, the growth inhibition in test [3] (setting [7]) was 10%; in test [3] (setting [8]), -10%; in test [3] (at 50.0 µM), 94.2% (active); in test [4] (setting [7]), -8%; in test [4] (setting [8]), 97% (active); in test [4] (at 50.0 µM), 79.5% (active). Also, the growth inhibition in test [5] (setting [7]) is -1%; in test [5] (setting [8]), 97% (active); in test [5] (at 50.0 µM) it was 98% (active); in test [6] (setting [7]), -4%; in test [6] (setting [8]), 95% (active); in test [6] (at 50.0 µM), 93.8% (active).
Consider `CC(C)(C)c1ccc(-c2nc3ccccc3c(=O)o2)cc1`, for which the growth inhibition in test [1] (setting [7]) was -3%; in test [1] (setting [8]), 20%; in test [1] (at 50.0 µM), 55.7%; in test [2] (setting [7]) it was -1%; in test [2] (setting [8]), 41%; in test [2] (at 50.0 µM) it was 53.1%. The growth inhibition in test [3] (setting [7]) is 14%; in test [3] (setting [8]), 74% (active); in test [3] (at 50.0 µM), 87.2% (active); in test [4] (setting [7]), -2%; in test [4] (setting [8]), 40%; in test [4] (at 50.0 µM) it was 61%. Also, the growth inhibition is -1% in test [5] (setting [7]); 86% (active) in test [5] (setting [8]); 89.8% (active) in test [5] (at 50.0 µM); -3% in test [6] (setting [7]); 55% in test [6] (setting [8]); 85% (active) in test [6] (at 50.0 µM).
In the case of `CC(C)c1ccc(CN(CCO)Cc2ccc(C(C)C)cc2)cc1`, the growth inhibition is 7% in test [1] (setting [7]); 84% (active) in test [1] (setting [8]); 97.2% (active) in test [1] (at 50.0 µM); 3% in test [2] (setting [7]); 88% (active) in test [2] (setting [8]); 75.6% (active) in test [2] (at 50.0 µM). Further, the growth inhibition in test [3] (setting [7]) is 6%; in test [3] (setting [8]), 95% (active); in test [3] (at 50.0 µM) it was 97.1% (active); in test [4] (setting [7]), 7%; in test [4] (setting [8]) it was 87% (active); in test [4] (at 50.0 µM), 77.3% (active). For the same molecule, the growth inhibition is 7% in test [5] (setting [7]); 97% (active) in test [5] (setting [8]); 98.6% (active) in test [5] (at 50.0 µM); 8% in test [6] (setting [7]); 91% (active) in test [6] (setting [8]); 81.8% (active) in test [6] (at 50.0 µM).
As for `O=C(Nc1cccc(Cl)c1)OCCOC(=O)Nc1cccc(Cl)c1`, the growth inhibition in test [1] (setting [7]) was 30%; in test [1] (setting [8]), 99% (active); in test [1] (at 50.0 µM) it was 99.5% (active); in test [2] (setting [7]), 3%; in test [2] (setting [8]), 99% (active); in test [2] (at 50.0 µM) it was 99.2% (active). Also, the growth inhibition in test [3] (setting [7]) was 22%; in test [3] (setting [8]), 100% (active); in test [3] (at 50.0 µM), 99.3% (active); in test [4] (setting [7]) it was 2%; in test [4] (setting [8]), 98% (active); in test [4] (at 50.0 µM), 98.4% (active). In addition, the growth inhibition in test [5] (setting [7]) was -4%; in test [5] (setting [8]) it was 99% (active); in test [5] (at 50.0 µM), 99.4% (active); in test [6] (setting [7]), 4%; in test [6] (setting [8]), 98% (active); in test [6] (at 50.0 µM), 98.9% (active).
Take `O=C(SC(O)c1ccc(Cl)cc1)c1ccccc1` (configuration not stated): the growth inhibition in test [1] (setting [7]) was -7%; in test [1] (setting [8]) it was 58%; in test [1] (at 50.0 µM) it was 79.8% (active); in test [2] (setting [7]) it was -7%; in test [2] (setting [8]), 57%; in test [2] (at 50.0 µM), 74.5% (active). Also, the growth inhibition in test [3] (setting [7]) is -3%; in test [3] (setting [8]), 68%; in test [3] (at 50.0 µM) it was 85.3% (active); in test [4] (setting [7]), -4%; in test [4] (setting [8]) it was 58%; in test [4] (at 50.0 µM), 22.9%. Besides, the growth inhibition is -5% in test [5] (setting [7]); 57% in test [5] (setting [8]); 64.9% in test [5] (at 50.0 µM); -8% in test [6] (setting [7]); 60% in test [6] (setting [8]); 81.8% (active) in test [6] (at 50.0 µM).
